Measurements reported in PubChem BioAssay (NCI).
Compounds without any hit were thinned out: in the full panel of roughly 83,000, 20% have a hit.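 Growth was measured after 48 h exposure to one concentration of compound in 96-well plates. Values under 10 count as active.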 Calls of active or inactive are those of the source.

tested on: KM12 colon; assay: NCI-60 one-dose screen, 48 h (100 = growth as untreated, 0 = no growth, -100 = all killed); conditions: 10 µM unless noted
Experimental: Growth inhibition of the KM12 human tumor cell line is measured as a screen for anti-cancer activity. Cells are grown in 96 well plates and exposed to the test compound for 48 hours. Compounds are tested at a single concentration, which is 10^-5 M for most compounds. The reported endpoint is percent growth (GI% or GIPRCNT), where numbers from 0 - 100% represent growth inhibition, and numbers from -100% - 0 represent cell death. For example, a value of 40 represents 60% growth inhibition. A value of 0 means no net growth occurred over the course of the experiment. A value of -40 indicates 40% of cells at the beginning of the experiment died by the end of the experiment. A value of -100 means all cells are dead at the end of the experiment.
NCI-60 Human Tumor Cell Lines Screen was performed using the standard one-dose NCI protocol, which is described in more detail at https://dtp.cancer.gov/discovery_development/nci-60/default.htm.
Compounds with GIPRCNT values below 10 were considered active. Activity score was based on GIPRCNT using the following formula: […]
Score is 0 for GIPRCNT values of 100 or above, 50 for GIPRCNT values of 0, and 100 for GIPRCNT values of -100.

Row | SMILES | growth
1 | Oc1ccccc1/C=N/N=C/c1c(O)ccc2ccccc12 | 76.4% (inactive)
2 | CCCCCCNc1nc(N2CCOCC2)c2[nH]c(NCCCCCC)nc2n1 | -89.9% (active)
3 | C/C(CCC(=O)O)=N/Nc1ccc([N+](=O)[O-])cc1 | 27.1% (inactive)
4 | O=C(OCC1CC2(Cl)C(Cl)=C(Cl)C1(Cl)C2(Cl)Cl)C1C(C(=O)OCC2CC3(Cl)C(Cl)=C(Cl)C2(Cl)C3(Cl)Cl)C2(Cl)C(Cl)=C(Cl)C1(Cl)C2(Cl)Cl (stereo not given) | 101% (inactive)
5 | CC1(c2ccc(Br)cc2)NC(=O)NC1=O (stereo not given) | 101% (inactive)
6 | COc1ccc(-c2nc(SCC(C)C)nc(Nc3ccccc3)c2C#N)cc1 | 97.9% (inactive)
7 | COC1=C(OC)C(=O)c2ccccc2C1=O | 105% (inactive)
8 | CC(C)CSc1nc(-c2ccc(F)cc2)c(C#N)c(N2CCCCC2)n1 | 86.1% (inactive)
9 | COc1ccc(C(=O)c2no[n+]([O-])c2C(=O)c2ccc(OC)cc2)cc1 | 102% (inactive)
10 | Nc1ccc(S(=O)(=O)Nc2cc(F)cc(F)c2)cc1 | 107% (inactive)
11 | COc1cccc2c1n([O-])c1cccc(OC)c1[n+]2=O | 73.3% (inactive)
12 | CCCCCCCCC/C(=N\NC(=O)c1ccncc1)c1ccc(O)c(O)c1O | 22.4% (inactive)
13 | CCCCCCCCC(=O)Nc1ccc(O)cc1 | 90.9% (inactive)
14 | C[C@@H](c1ccc2c(c1)[nH]c1ccc(Cl)cc12)c1nc2ccc(Cl)cc2[nH]1 | 81.9% (inactive)
15 | CC(=O)c1ccc2c(c1)c1ccccc1n2C | 97.9% (inactive)
16 | CCCC(=O)NNc1[nH]c(-c2ccc(OC)cc2)cc1C(=O)OCC | 98.9% (inactive)
17 | [2H]c1nc(=Nc2cc(NC(=O)C=C)c(N(C)CCN(C)C)cc2OC)[nH]c(-c2cn(C([2H])([2H])[2H])c3ccccc23)c1[2H] | 65.3% (inactive)
18 | COc1ccc(C2C3(C#N)C(N)=NC(=C(C#N)C#N)C23C#N)cc1OC (stereo not given) | 118% (inactive)
19 | COC(=O)[C@H](Cc1cn(C)cn1)NC(=O)[C@H](CC(=O)OCc1ccccc1)NC(=O)Nc1cc(C(F)(F)F)cc(C(F)(F)F)c1 | -89.8% [100 µM] (active)
20 | Oc1ccc([S+](c2ccc(O)cc2)c2ccc(O)cc2)cc1 | 107% (inactive)

Row | SMILES | growth
21 | CCCCN(CCCC)c1ccc(C(=O)O)cc1 | 103% (inactive)
22 | CC[N+](C)(C)N | 107% (inactive)
23 | CCC(C)(C)c1ccc(OCCCCCCN2CCNCC2)cc1 | 25.2% (inactive)
24 | COc1cc(/C=C/C(=O)c2ccc(F)cc2)ccc1OCCCCOc1cc2c(cc1OC)C(=O)N1CCCC1C=N2 (stereo not given) | -64.1% (active)
25 | O=C(Nc1cccc(Cn2c(=O)[nH]c3ccc(Oc4ncccn4)cc3c2=O)c1)c1cc(Cl)cc(Cl)c1 | 40.6% (inactive)
26 | O=C(NCCCl)Nc1nccnc1OCc1ccc(F)cc1 | 107% (inactive)
27 | COc1ccc(CNCCCN2C(=O)c3ccc4c5c(ccc(c35)C2=O)C(=O)N(CCCNCc2ccc(OC)c(OC)c2OC)C4=O)c(OC)c1OC | -89.9% (active)
28 | c1cc[c]([Bi]([c]2ccccc2)[c]2ccccc2)cc1 | 97.1% (inactive)
29 | C=C(C)[C@@H]1CC[C@]2(COC(=O)c3ccccc3C(=O)O)CC[C@]3(C)[C@H](CC[C@@H]4[C@@]5(C)CCCNC(C)(C)[C@@H]5CC[C@]43C)[C@@H]12 | 51.9% (inactive)
30 | Cc1ccc(NCc2cn(-c3ccc(C(=O)O)cc3)nc2-c2ccc(C(=O)O)cc2)cc1 | 93.9% (inactive)
31 | COc1ccc(CN2C(=O)/C(=C\C(=O)c3ccc(OCCN4CCCCC4)cc3)c3ccccc32)cc1 | 89% (inactive)
32 | O=c1oc2ccc3ccccc3c2cc1-c1ccnc2[nH]c(=S)[nH]c(=O)c12 | 101% (inactive)
33 | Cc1nc(NC(=O)NC2CCCCC2)sc1C(=O)NN | 102% (inactive)
34 | N=C(N)N=Nc1ccc(NN=C(N)N)c2ccccc12 | 109% (inactive)
35 | Nc1cc(N)c2nc(NCCc3ccc(Cl)c(Cl)c3)cnc2c1 | 35.6% (inactive)
36 | O=C1/C(=C\c2cn(-c3nc(N4CCOCC4)nc(N4CCOCC4)n3)c3ccccc23)c2ccccc2N1c1c(Cl)cccc1Cl | 88.5% (inactive)
37 | Cc1ccc(C(=O)Nc2ccc(CN3CCN(C)CC3)c(C(F)(F)F)c2)cc1C#Cc1cnc(N)c2ccc(F)cc12 | -76.9% (active)
38 | CSCc1ncc(-c2ccc(C(F)(F)F)cc2)c(NC2CCCCCC2)n1 | 52.1% [25 µM] (inactive)
39 | CCOC(=O)C1=C(C(F)(F)F)NC(=S)NC1CN1C(=O)c2ccccc2C1=O (stereo not given) | 111% (inactive)
40 | CC1(C)Oc2cc3oc(=O)ccc3cc2C[C@@H]1OCCOS(=O)(=O)c1ccc(C#N)cc1 | 103% (inactive)
